# Data taken from ChEMBL document CHEMBL1961873, “Compounds: GSK PKIS; Assays: Nanosyn kinase panel” (2012).
# Tests used:
# [1] = target: Sphingosine kinase 1 (Homo sapiens) (UniProt Q9NYA1); details: at 1 µM;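 note: mean SPHK1 inhibition value reported from the GSK PKIS kinase panel screen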
# [2] = target: T1, Sphingosine kinase 2 (Homo sapiens) (UniProt Q9NRA0); details: at 0.1 µM
# T1 sequence (whole entry): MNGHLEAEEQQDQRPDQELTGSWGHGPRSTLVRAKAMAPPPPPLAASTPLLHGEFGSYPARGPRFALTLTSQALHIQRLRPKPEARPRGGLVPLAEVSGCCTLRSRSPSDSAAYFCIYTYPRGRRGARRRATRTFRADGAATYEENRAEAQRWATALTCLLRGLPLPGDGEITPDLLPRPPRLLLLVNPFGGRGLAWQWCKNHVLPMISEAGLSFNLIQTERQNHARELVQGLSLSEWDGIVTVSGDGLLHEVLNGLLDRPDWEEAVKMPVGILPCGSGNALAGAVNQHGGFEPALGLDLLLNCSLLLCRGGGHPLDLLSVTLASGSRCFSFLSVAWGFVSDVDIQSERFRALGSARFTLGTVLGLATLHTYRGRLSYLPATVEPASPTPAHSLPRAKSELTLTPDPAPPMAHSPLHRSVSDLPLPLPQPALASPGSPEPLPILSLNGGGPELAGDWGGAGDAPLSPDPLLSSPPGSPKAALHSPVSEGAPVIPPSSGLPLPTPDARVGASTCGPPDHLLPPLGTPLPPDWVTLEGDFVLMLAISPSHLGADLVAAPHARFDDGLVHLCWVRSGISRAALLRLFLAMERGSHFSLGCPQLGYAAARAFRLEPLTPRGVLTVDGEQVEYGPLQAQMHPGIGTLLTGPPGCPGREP
# [3] = target: T1, Sphingosine kinase 2 (Homo sapiens); details: at 1 µM
# [4] = target: Casein kinase II subunit alpha (Homo sapiens) (UniProt P68400); details: at 0.1 µM
# [5] = target: Casein kinase II subunit alpha (Homo sapiens) (UniProt P68400); details: at 1 µM
# [6] = target: T2, Inhibitor of nuclear factor kappa-B kinase subunit alpha (Homo sapiens) (UniProt O15111); details: at 0.1 µM
# T2 sequence (whole entry): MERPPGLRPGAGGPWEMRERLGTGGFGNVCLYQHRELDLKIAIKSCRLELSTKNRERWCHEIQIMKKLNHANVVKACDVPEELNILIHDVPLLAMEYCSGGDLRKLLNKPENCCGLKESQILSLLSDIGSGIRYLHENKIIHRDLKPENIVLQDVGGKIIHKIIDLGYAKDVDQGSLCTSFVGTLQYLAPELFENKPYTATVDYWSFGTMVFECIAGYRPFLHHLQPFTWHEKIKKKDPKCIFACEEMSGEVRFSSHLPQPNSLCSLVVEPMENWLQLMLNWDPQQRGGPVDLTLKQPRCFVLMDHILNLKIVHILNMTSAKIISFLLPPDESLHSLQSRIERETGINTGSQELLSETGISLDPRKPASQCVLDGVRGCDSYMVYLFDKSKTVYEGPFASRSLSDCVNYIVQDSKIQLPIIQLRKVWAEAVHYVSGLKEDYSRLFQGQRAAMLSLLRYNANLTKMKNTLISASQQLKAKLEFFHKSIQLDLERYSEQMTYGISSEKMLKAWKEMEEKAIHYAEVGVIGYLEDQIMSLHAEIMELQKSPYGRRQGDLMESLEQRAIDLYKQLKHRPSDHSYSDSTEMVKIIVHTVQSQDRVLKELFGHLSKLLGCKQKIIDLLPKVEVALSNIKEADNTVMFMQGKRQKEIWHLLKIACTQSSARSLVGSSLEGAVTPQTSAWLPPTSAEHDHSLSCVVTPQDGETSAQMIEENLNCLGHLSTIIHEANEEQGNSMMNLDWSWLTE
# [7] = target: T2, Inhibitor of nuclear factor kappa-B kinase subunit alpha (Homo sapiens); details: at 1 µM
# [8] = target: T3, Inhibitor of nuclear factor kappa-B kinase subunit beta (Homo sapiens) (UniProt O14920); details: at 0.1 µM
# T3 sequence (whole entry): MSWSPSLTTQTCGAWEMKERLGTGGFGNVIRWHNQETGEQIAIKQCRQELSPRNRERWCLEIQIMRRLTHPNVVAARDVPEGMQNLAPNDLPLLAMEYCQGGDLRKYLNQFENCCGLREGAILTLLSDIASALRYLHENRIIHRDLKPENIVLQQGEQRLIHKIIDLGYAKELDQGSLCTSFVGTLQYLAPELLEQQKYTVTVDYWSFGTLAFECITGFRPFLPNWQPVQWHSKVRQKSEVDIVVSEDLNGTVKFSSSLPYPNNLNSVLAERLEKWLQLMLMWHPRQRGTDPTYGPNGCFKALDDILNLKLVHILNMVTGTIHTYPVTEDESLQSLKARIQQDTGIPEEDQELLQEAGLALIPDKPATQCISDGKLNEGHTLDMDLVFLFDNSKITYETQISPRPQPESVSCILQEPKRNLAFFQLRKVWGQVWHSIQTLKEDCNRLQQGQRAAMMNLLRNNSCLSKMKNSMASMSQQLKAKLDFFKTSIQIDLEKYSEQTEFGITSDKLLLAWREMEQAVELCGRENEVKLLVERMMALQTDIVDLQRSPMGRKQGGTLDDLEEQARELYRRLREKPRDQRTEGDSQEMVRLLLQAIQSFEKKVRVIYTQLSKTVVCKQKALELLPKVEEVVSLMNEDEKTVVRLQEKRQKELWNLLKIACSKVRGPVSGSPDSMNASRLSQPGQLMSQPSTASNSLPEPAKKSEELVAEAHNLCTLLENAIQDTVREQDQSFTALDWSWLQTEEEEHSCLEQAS
# [9] = target: T3, Inhibitor of nuclear factor kappa-B kinase subunit beta (Homo sapiens); details: at 1 µM
# [10] = target: T4, Inhibitor of nuclear factor kappa-B kinase subunit epsilon (Homo sapiens) (UniProt Q14164); details: at 0.1 µM
# T4 sequence (whole entry): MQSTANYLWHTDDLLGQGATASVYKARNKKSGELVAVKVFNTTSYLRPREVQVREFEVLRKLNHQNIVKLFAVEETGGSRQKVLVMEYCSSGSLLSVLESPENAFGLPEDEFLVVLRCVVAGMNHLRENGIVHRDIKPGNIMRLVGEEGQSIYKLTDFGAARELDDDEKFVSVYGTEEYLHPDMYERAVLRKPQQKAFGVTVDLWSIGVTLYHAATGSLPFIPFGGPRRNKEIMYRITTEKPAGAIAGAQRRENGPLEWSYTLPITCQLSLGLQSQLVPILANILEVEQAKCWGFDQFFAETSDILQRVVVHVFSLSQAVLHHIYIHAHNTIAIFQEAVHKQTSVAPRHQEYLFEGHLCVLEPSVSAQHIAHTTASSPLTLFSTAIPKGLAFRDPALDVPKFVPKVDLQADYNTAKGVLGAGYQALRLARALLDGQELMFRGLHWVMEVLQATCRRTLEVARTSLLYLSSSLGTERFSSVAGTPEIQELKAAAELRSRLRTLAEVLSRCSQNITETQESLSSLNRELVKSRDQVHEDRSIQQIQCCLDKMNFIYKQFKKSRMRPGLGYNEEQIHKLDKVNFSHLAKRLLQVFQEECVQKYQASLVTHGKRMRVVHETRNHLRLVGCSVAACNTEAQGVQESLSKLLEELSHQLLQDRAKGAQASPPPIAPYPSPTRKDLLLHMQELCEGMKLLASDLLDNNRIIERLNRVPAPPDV
# [11] = target: T4, Inhibitor of nuclear factor kappa-B kinase subunit epsilon (Homo sapiens); details: at 1 µM
# [12] = target: T5, Serine/threonine-protein kinase Nek1 (Homo sapiens) (UniProt Q96PY6); details: at 0.1 µM
# T5 sequence (whole entry): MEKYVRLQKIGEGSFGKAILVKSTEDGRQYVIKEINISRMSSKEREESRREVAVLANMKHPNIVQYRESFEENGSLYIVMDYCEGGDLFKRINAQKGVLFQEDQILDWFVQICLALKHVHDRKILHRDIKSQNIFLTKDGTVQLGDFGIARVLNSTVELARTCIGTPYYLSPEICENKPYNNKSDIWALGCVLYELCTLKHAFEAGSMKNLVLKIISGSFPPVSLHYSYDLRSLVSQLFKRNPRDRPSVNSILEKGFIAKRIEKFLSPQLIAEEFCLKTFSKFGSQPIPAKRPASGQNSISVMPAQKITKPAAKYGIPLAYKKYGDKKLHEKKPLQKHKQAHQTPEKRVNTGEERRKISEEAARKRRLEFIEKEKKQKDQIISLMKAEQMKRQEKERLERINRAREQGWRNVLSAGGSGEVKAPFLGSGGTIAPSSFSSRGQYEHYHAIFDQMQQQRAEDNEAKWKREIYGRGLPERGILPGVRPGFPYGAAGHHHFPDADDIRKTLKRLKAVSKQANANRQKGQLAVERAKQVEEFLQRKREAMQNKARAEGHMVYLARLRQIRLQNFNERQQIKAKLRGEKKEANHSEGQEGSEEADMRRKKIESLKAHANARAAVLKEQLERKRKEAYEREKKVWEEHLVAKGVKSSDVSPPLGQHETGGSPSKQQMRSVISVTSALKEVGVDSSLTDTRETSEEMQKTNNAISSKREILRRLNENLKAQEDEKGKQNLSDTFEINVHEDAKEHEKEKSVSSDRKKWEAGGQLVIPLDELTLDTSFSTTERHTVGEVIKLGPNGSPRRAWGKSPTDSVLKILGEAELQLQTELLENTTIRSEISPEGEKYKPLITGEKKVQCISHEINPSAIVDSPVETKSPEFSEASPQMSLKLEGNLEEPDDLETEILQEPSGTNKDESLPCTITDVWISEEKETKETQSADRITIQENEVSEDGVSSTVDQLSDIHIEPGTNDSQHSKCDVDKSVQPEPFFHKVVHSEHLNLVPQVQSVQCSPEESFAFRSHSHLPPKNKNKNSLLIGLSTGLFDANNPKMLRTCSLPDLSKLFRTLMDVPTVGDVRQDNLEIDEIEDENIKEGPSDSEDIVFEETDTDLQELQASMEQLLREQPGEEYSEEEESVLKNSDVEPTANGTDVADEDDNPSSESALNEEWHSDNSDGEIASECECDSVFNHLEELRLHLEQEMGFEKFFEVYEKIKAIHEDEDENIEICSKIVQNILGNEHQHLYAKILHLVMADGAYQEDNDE
# [13] = target: T5, Serine/threonine-protein kinase Nek1 (Homo sapiens); details: at 1 µM
# [14] = target: T6, Serine/threonine-protein kinase Nek2 (Homo sapiens) (UniProt P51955); details: at 0.1 µM
# T6 sequence (whole entry): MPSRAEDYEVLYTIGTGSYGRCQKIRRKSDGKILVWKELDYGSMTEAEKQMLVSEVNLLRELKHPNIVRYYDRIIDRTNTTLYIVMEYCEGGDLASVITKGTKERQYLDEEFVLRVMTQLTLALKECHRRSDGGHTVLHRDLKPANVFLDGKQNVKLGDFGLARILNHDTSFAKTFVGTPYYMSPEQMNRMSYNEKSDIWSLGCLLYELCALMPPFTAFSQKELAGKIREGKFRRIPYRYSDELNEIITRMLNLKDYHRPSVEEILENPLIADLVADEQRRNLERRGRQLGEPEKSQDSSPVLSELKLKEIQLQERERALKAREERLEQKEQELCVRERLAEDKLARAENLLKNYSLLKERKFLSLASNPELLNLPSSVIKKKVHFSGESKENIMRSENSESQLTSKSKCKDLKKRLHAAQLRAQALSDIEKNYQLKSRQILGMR
# [15] = target: T6, Serine/threonine-protein kinase Nek2 (Homo sapiens); details: at 1 µM
# [16] = target: Serine/threonine-protein kinase Nek6 (Homo sapiens) (UniProt Q9HC98); details: at 0.1 µM
# [17] = target: Serine/threonine-protein kinase Nek6 (Homo sapiens) (UniProt Q9HC98); details: at 1 µM
# [18] = target: Serine/threonine-protein kinase Nek7 (Homo sapiens) (UniProt Q8TDX7); details: at 0.1 µM
# [19] = target: Serine/threonine-protein kinase Nek7 (Homo sapiens) (UniProt Q8TDX7); details: at 1 µM
# [20] = target: T7, Serine/threonine-protein kinase Nek9 (Homo sapiens) (UniProt Q8TD19); details: at 0.1 µM;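 note: reported value is the mean percent inhibition of NEK9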
# T7 sequence (whole entry): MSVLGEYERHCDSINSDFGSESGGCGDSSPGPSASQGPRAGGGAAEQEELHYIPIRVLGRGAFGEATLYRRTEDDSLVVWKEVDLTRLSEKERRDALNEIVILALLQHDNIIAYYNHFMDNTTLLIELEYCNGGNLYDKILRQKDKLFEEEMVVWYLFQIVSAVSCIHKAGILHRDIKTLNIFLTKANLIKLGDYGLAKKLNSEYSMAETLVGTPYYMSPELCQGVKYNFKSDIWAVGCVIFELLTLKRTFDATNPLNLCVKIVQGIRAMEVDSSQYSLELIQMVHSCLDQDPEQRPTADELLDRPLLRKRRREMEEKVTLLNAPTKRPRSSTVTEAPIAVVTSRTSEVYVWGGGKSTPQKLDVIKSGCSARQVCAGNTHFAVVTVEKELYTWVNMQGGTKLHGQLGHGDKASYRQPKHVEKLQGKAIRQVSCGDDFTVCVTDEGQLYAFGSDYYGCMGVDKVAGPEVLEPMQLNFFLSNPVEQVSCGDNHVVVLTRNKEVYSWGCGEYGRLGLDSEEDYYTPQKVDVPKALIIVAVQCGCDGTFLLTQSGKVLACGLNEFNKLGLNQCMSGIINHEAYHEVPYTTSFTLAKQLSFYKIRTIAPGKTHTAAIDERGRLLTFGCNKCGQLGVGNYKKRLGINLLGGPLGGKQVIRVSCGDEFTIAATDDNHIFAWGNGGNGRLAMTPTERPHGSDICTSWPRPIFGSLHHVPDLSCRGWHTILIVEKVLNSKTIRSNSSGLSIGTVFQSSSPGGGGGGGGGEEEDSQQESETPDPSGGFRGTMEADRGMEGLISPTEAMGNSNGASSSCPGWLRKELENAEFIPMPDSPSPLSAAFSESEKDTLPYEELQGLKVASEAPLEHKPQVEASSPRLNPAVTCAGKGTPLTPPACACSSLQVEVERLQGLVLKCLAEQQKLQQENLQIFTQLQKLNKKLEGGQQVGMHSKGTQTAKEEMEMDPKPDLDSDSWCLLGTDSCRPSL
# Casein kinase II subunit alpha (Homo sapiens), sequence (P68400 whole entry, looked up): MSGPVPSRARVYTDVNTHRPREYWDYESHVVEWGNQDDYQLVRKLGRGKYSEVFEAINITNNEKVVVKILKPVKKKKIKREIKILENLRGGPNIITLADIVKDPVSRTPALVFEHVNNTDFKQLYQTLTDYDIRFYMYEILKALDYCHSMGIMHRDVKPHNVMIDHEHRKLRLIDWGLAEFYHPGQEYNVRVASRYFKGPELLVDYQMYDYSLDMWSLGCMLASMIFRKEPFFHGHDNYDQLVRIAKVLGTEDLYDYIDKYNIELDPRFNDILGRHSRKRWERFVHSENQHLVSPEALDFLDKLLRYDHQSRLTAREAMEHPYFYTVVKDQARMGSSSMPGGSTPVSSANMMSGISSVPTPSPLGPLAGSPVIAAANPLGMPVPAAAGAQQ
# Serine/threonine-protein kinase Nek6 (Homo sapiens), sequence (Q9HC98 whole entry): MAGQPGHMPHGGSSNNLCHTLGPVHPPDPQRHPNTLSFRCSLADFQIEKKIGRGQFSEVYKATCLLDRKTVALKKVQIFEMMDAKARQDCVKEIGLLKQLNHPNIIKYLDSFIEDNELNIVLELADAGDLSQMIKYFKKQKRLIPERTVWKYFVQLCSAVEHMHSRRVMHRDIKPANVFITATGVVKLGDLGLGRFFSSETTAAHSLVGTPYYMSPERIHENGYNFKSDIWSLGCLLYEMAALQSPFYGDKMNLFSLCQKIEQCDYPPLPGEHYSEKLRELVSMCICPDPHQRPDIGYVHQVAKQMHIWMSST
# Serine/threonine-protein kinase Nek7 (Homo sapiens), sequence (Q8TDX7 whole entry, looked up): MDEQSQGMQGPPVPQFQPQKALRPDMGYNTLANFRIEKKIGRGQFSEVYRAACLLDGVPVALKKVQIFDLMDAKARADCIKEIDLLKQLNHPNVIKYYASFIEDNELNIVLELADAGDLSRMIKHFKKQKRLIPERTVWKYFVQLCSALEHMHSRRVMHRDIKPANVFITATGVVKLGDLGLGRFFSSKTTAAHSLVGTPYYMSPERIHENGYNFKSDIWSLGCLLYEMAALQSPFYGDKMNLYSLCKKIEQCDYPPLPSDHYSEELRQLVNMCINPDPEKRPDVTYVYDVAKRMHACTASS
# Sphingosine kinase 1 (Homo sapiens), sequence (Q9NYA1 whole entry): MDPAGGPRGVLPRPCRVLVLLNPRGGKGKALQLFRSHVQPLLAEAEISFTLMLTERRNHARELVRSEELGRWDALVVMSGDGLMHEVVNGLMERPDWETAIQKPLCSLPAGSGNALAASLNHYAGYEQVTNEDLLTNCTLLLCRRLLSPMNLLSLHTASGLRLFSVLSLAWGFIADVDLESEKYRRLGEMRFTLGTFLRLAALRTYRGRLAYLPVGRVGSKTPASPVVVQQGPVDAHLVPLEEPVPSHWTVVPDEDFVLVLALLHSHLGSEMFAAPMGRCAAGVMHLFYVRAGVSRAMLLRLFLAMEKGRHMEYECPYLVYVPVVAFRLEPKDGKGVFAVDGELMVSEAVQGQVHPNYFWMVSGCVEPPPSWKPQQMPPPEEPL
smiles,measurement,setting,value
CC1=C(C(=O)Nc2ccc3[nH]ncc3c2)C(c2ccc(F)cc2)N=C(c2ccc(C(F)(F)F)nc2)N1 (stereo not given),inhibition,[1],2.01%
same,inhibition,[2],0%
same,inhibition,[3],-2.07%
same,inhibition,[4],2.45%
same,inhibition,[5],2.14%
same,inhibition,[6],7.64%
same,inhibition,[7],-0.7%
same,inhibition,[8],2.1%
same,inhibition,[9],-0.37%
same,inhibition,[10],2.04%
same,inhibition,[11],3.45%
same,inhibition,[12],1.75%
same,inhibition,[13],1.45%
same,inhibition,[14],3.41%
same,inhibition,[15],2.65%
same,inhibition,[16],1.87%
same,inhibition,[17],-0.45%
same,inhibition,[18],3.08%
same,inhibition,[19],2.92%
same,inhibition,[20],2.7%
